According to PubChem BioAssay (NCATS):
Results filed as inconclusive are left out. Activity calls are given as the source filed them. Unless noted, no rule for the calls is given here.

Experiments:
[1] = molecular target: Glutathione peroxidase 1 (Homo sapiens) (UniProt P07203); assay: Primary qHTS Assay for Inhibitors of Recombinant Selenoprotein Glutathione Peroxidase 1 (GPX1) (AID 1845191; active = well fitted inhibition curve with a large enough effect; also: % is scaled to controls: 0 for no effect and ±100 for the full control effect; nearly all actives have a fitted effect of over 65% in size); settings: outcome: dose series up to 48.8 µM unless noted
Glutathione peroxidase 1 (Homo sapiens), sequence (P07203 whole entry, looked up): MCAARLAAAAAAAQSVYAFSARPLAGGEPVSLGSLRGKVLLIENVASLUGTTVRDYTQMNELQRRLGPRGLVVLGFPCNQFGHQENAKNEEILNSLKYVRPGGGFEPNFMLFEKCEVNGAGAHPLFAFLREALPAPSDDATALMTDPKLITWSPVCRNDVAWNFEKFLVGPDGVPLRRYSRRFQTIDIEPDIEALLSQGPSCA
Outline: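 NADPH consumption tracked by fluorescence at 340/450 nm between t=0 and t=15 min, room temperature. Final mix: 10 nM GPX1, 100 nM glutathione reductase, 1 mM GSH, 0.5 mM NADPH, 0.5 mM cumene hydroperoxide, 0.01% BSA; 30 min compound–enzyme preincubation.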

[2] = molecular target: Phospholipid hydroperoxide glutathione peroxidase GPX4 (Homo sapiens) (UniProt P36969); assay: Primary qHTS Assay for Inhibitors of Recombinant Selenoprotein Glutathione Peroxidase 4 (GPX4) (AID 1845192; active = well fitted inhibition curve with a large enough effect; also: nearly all actives have a fitted effect of over 65% in size); settings: outcome: dose series up to 50 µM unless noted
Phospholipid hydroperoxide glutathione peroxidase GPX4 (Homo sapiens), sequence (P36969 whole entry, looked up): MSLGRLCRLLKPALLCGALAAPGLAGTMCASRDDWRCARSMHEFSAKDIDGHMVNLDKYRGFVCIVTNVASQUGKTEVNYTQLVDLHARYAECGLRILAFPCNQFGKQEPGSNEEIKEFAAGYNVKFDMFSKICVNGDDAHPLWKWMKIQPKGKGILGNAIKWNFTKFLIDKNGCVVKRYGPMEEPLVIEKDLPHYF
Outline: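 NADPH consumption followed by fluorescence at 340/450 nm, t=0 and after 15 min at room temperature. Reaction started with cumene hydroperoxide (0.5 mM final) after 30 min compound–GPX4 preincubation; final 200 nM GPX4, 100 nM GR, 1 mM GSH, 0.5 mM NADPH.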

[3] = qHTS profiling of the MIPE4 collection as inhibitors of Plasmodium falciparum (3D7) proliferation (AID 743344);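 also: scaled between DMSO vehicle wells and 0.29 µM artemisinin as full inhibition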; settings: P. falciparum 3D7 in erythrocytes, SYBR Green DNA fluorescence, 72 h; at 5.51 µM (top of the series) unless noted
Outline: (§1)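 Parasite DNA was quantified by SYBR Green I fluorescence (ex 485, em 535 nm) after overnight lysis in saponin/Triton buffer at room temperature. Cultures at 0.3% parasitemia and 2.5% hematocrit were first exposed to compound for 72 h at 37 C; signals were normalised to artemisinin (0.29 uM) and vehicle wells.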

[4] = qHTS profiling of the MIPE4 collection as inhibitors of Plasmodium falciparum (DD2) proliferation (AID 743345); settings: P. falciparum Dd2 in erythrocytes, SYBR Green DNA, 72 h; at 5.51 µM (top of the series) unless noted
Outline: as §1

[5] = qHTS profiling of the MIPE4 collection as inhibitors of Plasmodium falciparum (DD2) proliferation (Rep 2) (AID 743346); settings: P. falciparum Dd2 in erythrocytes, SYBR Green DNA, 72 h; at 5.51 µM (top of the series) unless noted
Outline: as §1

[6] = qHTS profiling of the MIPE4 collection as inhibitors of Plasmodium falciparum (HB3) proliferation (AID 743347);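 also: plate controls were DMSO vehicle wells for no effect and artemisinin wells for full effect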; settings: P. falciparum HB3 in erythrocytes, SYBR Green DNA, 72 h; at 5.51 µM (top of the series) unless noted
Outline: as §1

| Compound | outcome [1] | outcome [2] | parasite growth, % of DMSO control [3] [%] | parasite growth remaining, % of DMSO control (lower = more inhibition) [4] [%] | parasite growth, % of control (lower = inhibition) [5] [%] | growth, % of control [6] [%] | activity, negative = inhibition [1] |
| --- | --- | --- | --- | --- | --- | --- | --- |
| CCC(=O)O[C@@H]1CC(=O)O[C@H](C)C/C=C/C=C/[C@@H](O)[C@H](C)C[C@H](CC=O)[C@H](OC2O[C@H](C)[C@@H](O[C@H]3C[C@@](C)(O)[C@@H](OC(=O)CC)[C@H](C)O3)[C@H](N(C)C)[C@H]2O)[C@H]1OC (some centres not stated) | inactive | inactive |  |  |  |  |  |
| NC[C@@H]1O[C@H](O[C@H]2[C@H](O)[C@H](O[C@H]3[C@@H](O)[C@H](N)C[C@H](N)[C@H]3O[C@H]3O[C@H](CN)[C@H](O)[C@H](O)[C@H]3N)O[C@@H]2CO)[C@@H](N)[C@@H](O)[C@@H]1O |  |  | 98.8 | 101 | 77.1 | 77.3 | -26.7% [at 4.49 µM] (inactive) |
